Assay outcomes: PubChem, several laboratories
Neddylation inh – inhibitors of human cullin neddylation; P61081+Q13564; TR-FRET cullin neddylation, biochemical; inhibition, % at 25 µM; 0.58% of 360,000 active; AID 651699; in the data active = inhibition above about 36%
ATG4B inhibitor – blocks human ATG4B protease cleavage of LC3 substrate | Q9Y4P1 | ATG4B cleavage of LC3-PLA2, NBD-HPC fluorescence, 1 h | inhibition, % at 8.33 µM | 0.51% of 340,000 active | AID 504462; in the data active = inhibition above about 40%
Target sequence (Q9Y4P1 whole entry, looked up): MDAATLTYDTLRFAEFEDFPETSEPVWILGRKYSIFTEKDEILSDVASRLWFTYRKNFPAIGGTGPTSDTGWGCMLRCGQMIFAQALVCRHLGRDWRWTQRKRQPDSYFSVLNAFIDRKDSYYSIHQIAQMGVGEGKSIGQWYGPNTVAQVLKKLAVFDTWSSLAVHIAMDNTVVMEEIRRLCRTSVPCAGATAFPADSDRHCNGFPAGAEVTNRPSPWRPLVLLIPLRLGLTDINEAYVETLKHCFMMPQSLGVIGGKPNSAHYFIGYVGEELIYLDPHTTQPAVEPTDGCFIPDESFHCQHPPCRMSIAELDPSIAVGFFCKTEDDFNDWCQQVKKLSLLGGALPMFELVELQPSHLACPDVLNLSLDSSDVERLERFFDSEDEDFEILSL
SUMO1-SIM PPI – alters human SUMO1 binding to SIM partners; P63165; SUMO1 binding to a labelled peptide, TR-FRET, 1 h; inhibition, % at 20 µM; 0.33% of 360,000 active; in the data active = inhibition above about 37%
Target sequence (P63165 whole entry, looked up): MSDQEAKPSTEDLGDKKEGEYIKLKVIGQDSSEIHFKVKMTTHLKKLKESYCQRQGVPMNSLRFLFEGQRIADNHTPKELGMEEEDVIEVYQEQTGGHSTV
Rin1 Abl inh – human Rin1-Abl interaction inhibition; P00519+Q13671; TR-FRET Rin1/Abl binding, biochemical; inhibition, % at 7.35 µM; 0.4% of 360,000 active; AID 588664; in the data active = inhibition above about 5%, passing the limit was not always enough
Rin1-Abl confirm – Rin1-Abl interaction inhibition confirmation | TR-FRET Rin1-Abl binding, purified proteins | inhibition, % at 7.35 µM | 49% of 1,300 active | shares compounds with Rin1 Abl inh
GFP quench – quenches GFP fluorescence, counter-screen for Rin1-Abl inhibitors. shares compounds with Rin1 Abl inh. inhibitors/quenchers counterscreen. inhibition, % at 6.75 µM. 8.5% of 1,300 active. AID 602125;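 note: ABL1-eGFP fusion protein alone without its partner RIN1-SBP; 0% = protein with vehicle and 100% = wells lacking protein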
GFP quench dose – GFP fluorescence interference dose response; shares compounds with Rin1 Abl inh; GFP fluorescence interference/quenching counterscreen; IC50, µM; 230 tested, under 10 active; AID 602182; call rule not given here;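 note: ABL1-eGFP fusion protein alone without its RIN1 binding partner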
Starred values were filed as active, the others as inactive; i = inactive; nt = no result shown. Hits are enriched below; roughly 1.7% of the tested compounds scored in any of these assays. Cut-off read from the data, not from the text of the source, unless noted: active = inhibition above about 6.5%; inactive = the rest.

SMILES | Neddylation inh | ATG4B inhibitor | SUMO1-SIM PPI | Rin1 Abl inh | Rin1-Abl confirm | GFP quench | others
COc1ccc(NC(=O)C2Cc3c(-c4cccc(F)c4)ccnc3O2)cc1OC (centres undefined) | 10.1 | nt | -0.8 | -2.7 | nt | nt
O=C(NN=Cc1ccc([N+](=O)[O-])cc1)c1ccncc1 | -52.7 | 4.1 | -32.7 | -2.2 | nt | nt
COc1ccc(CN2C(=O)C(CC(=O)NCCCCc3ccccc3)CC(C(=O)N3CCCCCC3)=C2C)cc1 (centres undefined) | -7.7 | nt | 1.2 | nt | nt | nt
CC(=O)c1c(C)oc2ccc(NS(=O)(=O)c3ccc(C)cc3)cc12 | -2.6 | -9.5 | -0.6 | 4.1 | nt | nt
Oc1cc2c(cc1O)C1c3ccc(O)c(O)c3OCC1(O)C2 (centres undefined) | -1.9 | -23.4 | 9.6 | 31.2* | 30.9* | 19.6*
COC(=O)c1ccccc1NC(=O)CSc1nnc(-c2ccncc2)o1 | 1.6 | -10.8 | -0.4 | 16.0* | 16.1* | 0.0
O=S(=O)(Nc1nccs1)c1ccc(Br)cc1 | -7.4 | 1.7 | 3.9 | 10.8* | -2.1 | -0.3
O=C(Nc1ccccc1N1CCN(C(=O)c2ccc(Cl)cc2)CC1)c1cccnc1 | 6.3 | -5.2 | -3.4 | 17.5* | 22.5* | 0.9 | GFP quench dose=>67.5
CC1(C)CCN2CCC(C)(C)c3c(O)ccc1c32 | -12.9 | 1.0 | -14.5 | 7.6* | 1.6 | 1.0
Cc1[nH]n(-c2ccccc2)c(=O)c1C(c1ccc(O)c([N+](=O)[O-])c1)c1c(C)[nH]n(-c2ccccc2)c1=O | -19.4 | 5.5 | 5.9 | 12.7* | -3.9 | 4.1
CN1CCN(c2ncnc3c2ncn3[C@H]2CN(Cc3ccccc3)C[C@@H](CO)O2)CC1 | 0.8 | nt | -1.6 | -1.6 | nt | nt
Cc1cc(N/C(=N/S(=O)(=O)c2cc(F)ccc2F)c2ccccc2)n(-c2ccccc2)n1 | nt | -9.0 | -2.0 | 1.3 | nt | nt
COc1ccc(C(C[N+](=O)[O-])c2c(C)[nH]n(-c3ccccc3)c2=O)cc1 (centres undefined) | -0.7 | -4.4 | 13.9 | 10.5* | 6.6* | -1.8
Cc1ccccc1-c1nnnn1C1CCS(=O)(=O)C1 (centres undefined) | -10.9 | 1.6 | 1.1 | 2.7 | nt | nt
Cc1nn(CC(=O)Nc2ccc3c(c2)nc2n3CCOC2)c(=O)c2ccccc12 | 5.1 | -0.7 | 1.5 | 10.1* | -0.8 | 0.9
Cc1ccc(CC2(c3ccccc3)NC(=O)NC2=O)cc1 (centres undefined) | -3.3 | 5.6 | 5.3 | -2.9 | nt | nt
COc1cccc(C(=O)c2ncc(C(F)(F)F)cc2Cl)c1 | -5.6 | -3.1 | 2.3 | 13.2* | -3.4 | 0.0
COc1ccccc1CN1C[C@@H]2C[C@@H](c3ccc4nsnc4c3)N3CCC[C@@]23C1=O | -23.5 | 9.4 | -19.4 | 22.4* | 24.8* | -0.3 | GFP quench dose=>67.5
COC(=O)c1cc(O)cc(OC)c1Oc1cc(C)cc(O)c1C(=O)O | -4.4 | -17.3 | 44.0* | 20.2* | 21.0* | 4.5 | GFP quench dose=>67.5
COc1cc(C(=O)Nc2ccc(O)cc2C(=O)O)ccc1OC(C)=O | 1.2 | 8.7 | 16.9 | 71.2* | 72.1* | 0.3 | GFP quench dose=>67.5
Cn1c(CCNC(=O)c2ccco2)nc2cc(NS(=O)(=O)c3ccc(Cl)cc3)ccc21 | -3.1 | -11.0 | 6.0 | 5.7* | -2.9 | 0.8
CCOC(=O)c1ccc(NC(=O)N2CCN(c3ccccc3OC)CC2)cc1 | 9.6 | -15.5 | -2.3 | 9.4* | 16.0* | 0.0
Cn1c(CC(=O)NNC(=O)c2cccnc2)nc2ccccc21 | -10.0 | -0.2 | -2.5 | 4.0 | nt | nt
CCNS(=O)(=O)c1ccc(CCC(=O)O)cc1 | -7.1 | 12.3 | 0.1 | 8.8* | -1.0 | 0.8
O=C(Nc1nc(-c2cc3ccccc3oc2=O)cs1)c1ccco1 | nt | -7.0 | 11.8 | -0.5 | nt | nt
SMILES | Neddylation inh | ATG4B inhibitor | SUMO1-SIM PPI | Rin1 Abl inh | Rin1-Abl confirm | GFP quench | others
CCN(CC)C(=O)c1cc2c(=O)n3cccc(C)c3nc2s1 | nt | -2.5 | -33.0 | -3.0 | nt | nt
COc1ccc(-c2[nH]nc3c2C(c2ccccc2OC(=O)N2CCOCC2)C(C#N)=C(N)O3)cc1 (centres undefined) | 0.6 | -3.9 | 1.9 | -1.5 | nt | nt
Cc1nnc(SCC(=O)N2CC(=O)Nc3ccccc32)n1C | 5.3 | -4.8 | -1.6 | -2.2 | nt | nt
CC(=O)c1ccc(OC(C)C)c(CN2CCCCC2)c1 | -1.6 | 0.8 | 0.0 | 8.6* | -1.2 | 0.3
c1ccc(C(c2ccccn2)c2ccccn2)cc1 | -2.7 | 3.4 | 3.6 | 6.5* | 7.3* | 1.2
CCCCOc1ccc(C(C)NC(=O)CCS(=O)(=O)Cc2ccc(C)cc2)cc1 (centres undefined) | 0.4 | 21.9 | -3.6 | 4.4* | -7.0 | 0.4
CCOc1ccccc1N(C(=O)c1snc(C(N)=O)c1N)C(C(=O)NCc1ccccc1)c1ccc(O)cc1 (centres undefined) | 42.4* | 0.8 | -10.9 | 14.6* | 26.5* | 1.2 | GFP quench dose=>67.5
COc1ccc(-c2cc(CNc3nc(NCc4ccccc4OC)nc4ccsc34)on2)cc1 | -14.8 | nt | 4.3 | -1.1 | nt | nt
NC(=O)c1cc(-c2ccccc2)nc(Oc2ccccc2)n1 | -10.6 | -8.0 | -5.1 | 10.5* | 1.9 | 0.7
O=C1CCCC2=C1C1(O)C(=O)c3ccccc3C1(O)O2 (centres undefined) | -21.7 | -1.4 | 4.5 | 19.3* | 9.1* | -1.7
COc1ccc(NS(=O)(=O)c2cc(N)ccc2N2CCOCC2)cc1 | -0.7 | -4.2 | 5.9 | 8.3* | -0.2 | -0.7
Cc1cnc(NC(=O)C(C)N2CCN(C)CC2)s1 (centres undefined) | 3.1 | -7.1 | -5.7 | 6.7* | 1.1 | -1.1
O=C(Nc1ccc(O)cc1C(=O)O)c1cccc(Br)c1 | 4.5 | -5.8 | 15.9 | 15.6* | 23.5* | -1.4 | GFP quench dose=>67.5
COc1ccccc1CNc1nc2cc(-c3ccccc3C)sc2c(=O)n1C | i | nt | -78.0 | -3.5 | nt | nt
CCOC(=O)c1cc2c(c(CCO)n1)[C@@H](CCO)N(S(=O)(=O)C(C)(C)C)C2 | 2.7 | -2.0 | 7.2 | -2.0 | nt | nt
COCCN(CCOC)C(=O)CSc1ccc(S(=O)(=O)N2CCN(C)CC2)cn1 | 0.4 | -0.2 | 2.0 | 12.0* | 25.5* | 0.8 | GFP quench dose=>67.5
COc1cc(/C=C/C(=O)O)cc(S(=O)(=O)NC2CCCC2)c1OC | 19.4 | -3.9 | -2.1 | 1.1 | nt | nt
C#CCOCCOCCOCCNc1nc(N2CCOCC2)nc(N2CCN(C(=O)[C@H](Cc3ccc(O)cc3)n3cc([C@@H](N)CC(C)C)nn3)CC2)n1 | -27.4 | -11.1 | -3.2 | 13.7* | 14.6* | -0.1
